Twelve compounds from the supplement of paper PMC7695840 can be followed below.

Structures can show the parent of a compound that is named as a salt.

In the test the test system is Staphylococcus aureus MW2 delta-mecA (mecA-). The test is described as follows: normalized GFP fluorescence (growth of mecA- strain) (fraction of control range); higher = more growth of mecA- strain. To be noted: compound concentration: 150 uM; cefoxitin: subinhibitory; fluorescent label: GFP. In short, it runs like this: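 Pre-induced S. aureus MW2 cells with the gene (DsRed) and without it (GFP) were mixed 1:1 in LB holding a subinhibitory antibiotic dose set daily and grown on 150 μM compound (1.5% DMSO) in 1536-well plates, single replicate, for 20 h at 37 °C. DsRed (540/590) and GFP (485/520) readings were scaled per plate between single-strain control medians. Plates with high untreated ratios and rows with DsRed/GFP >10 were excluded.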
In the case of `Cc1cc(CC(=O)O)n(C)c1C(=O)c1ccc(Cl)cc1`, the “normalized GFP fluorescence” value is 0.288.
Next, `CN[C@@H]1[C@H](O[C@H]2[C@H](O[C@H]3[C@H](O)[C@@H](O)[C@H](NC(=N)N)[C@@H](O)[C@@H]3NC(=N)N)O[C@@H](C)[C@]2(O)CO)O[C@@H](CO)[C@H](O)[C@H]1O`: 0.292.
The result for `CCC(=O)O[C@@H](O[P@](=O)(CCCCc1ccccc1)CC(=O)N1C[C@H](C2CCCCC2)C[C@H]1C(=O)O)C(C)C` [Fosinopril sodium (Monopril)] reads 0.0781; that for `Cc1cc2c(cc1CC(=O)c1sccc1S(=O)(=O)Nc1onc(C)c1Cl)OCO2`, 0.251.
The result for `COc1ccc2cc([C@H](C)C(=O)O)ccc2c1` [Naproxen (Aleve)] reads 0.0134.
Turning to `CN1CCCCC1CCN1c2ccccc2Sc2ccc([S+](C)[O-])cc21` (configuration not stated), the “normalized GFP fluorescence” value amounted to 0.265.
Next, `CC1(C)O[C@@H]2C[C@H]3[C@@H]4CCC5=CC(=O)CC[C@]5(C)[C@@]4(F)[C@@H](O)C[C@]3(C)[C@]2(C(=O)CCl)O1`: 0.195.
As to `COc1ccccc1N1CCN(CCCNc2cc(=O)n(C)c(=O)n2C)CC1` [Urapidil hydrochloride], the “normalized GFP fluorescence” value is 0.413.
The result for `Cc1ccc(C(=O)c2ccc(CC(=O)O)n2C)cc1` reads 0.421; that for `COC(=O)Nc1nc2cc(Sc3ccccc3)ccc2[nH]1`, 0.378; that for `Cc1c(O)c(=O)ccn1C` [Deferiprone], 0.292.
The result for `C[C@@H]1O[C@@H](OC[C@H]2O[C@@H](Oc3c(-c4ccc(O)c(O)c4)oc4cc(O)cc(O)c4c3=O)[C@H](O)[C@@H](O)[C@@H]2O)[C@H](O)[C@H](O)[C@H]1O` [Rutin (Rutoside)] reads 0.394.
